According to PubChem BioAssay AID488969 (Vanderbilt High Throughput Screening Facility, 2010):
The full ranking holds about 110,000 compounds; the median of “z-score” is about -0.1, and the highest 2% start at about 2. Many of the other results were omitted from the sample, so the highest values are more common in it than they were. Calls of active or inactive are those of the source.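 How the source made its calls: active means z-score in the third read window above 3 or below -3; inactive means the rest.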

target: Metabotropic glutamate receptor 8 (Rattus norvegicus) (UniProt P70579); assay: mGluR8 Gi/Go-coupled signaling modulation – cell-based, rat, thallium flux, HTS, primary screen (AID 488969); details: HEK293 rat mGluR8, GIRK (G protein-gated inwardly rectifying potassium channel) thallium flux, FluoZin2; at 10 µM; stronger effect = higher value; submaximal glutamate (EC20) added with thallium
Sequence (P70579 whole entry, looked up): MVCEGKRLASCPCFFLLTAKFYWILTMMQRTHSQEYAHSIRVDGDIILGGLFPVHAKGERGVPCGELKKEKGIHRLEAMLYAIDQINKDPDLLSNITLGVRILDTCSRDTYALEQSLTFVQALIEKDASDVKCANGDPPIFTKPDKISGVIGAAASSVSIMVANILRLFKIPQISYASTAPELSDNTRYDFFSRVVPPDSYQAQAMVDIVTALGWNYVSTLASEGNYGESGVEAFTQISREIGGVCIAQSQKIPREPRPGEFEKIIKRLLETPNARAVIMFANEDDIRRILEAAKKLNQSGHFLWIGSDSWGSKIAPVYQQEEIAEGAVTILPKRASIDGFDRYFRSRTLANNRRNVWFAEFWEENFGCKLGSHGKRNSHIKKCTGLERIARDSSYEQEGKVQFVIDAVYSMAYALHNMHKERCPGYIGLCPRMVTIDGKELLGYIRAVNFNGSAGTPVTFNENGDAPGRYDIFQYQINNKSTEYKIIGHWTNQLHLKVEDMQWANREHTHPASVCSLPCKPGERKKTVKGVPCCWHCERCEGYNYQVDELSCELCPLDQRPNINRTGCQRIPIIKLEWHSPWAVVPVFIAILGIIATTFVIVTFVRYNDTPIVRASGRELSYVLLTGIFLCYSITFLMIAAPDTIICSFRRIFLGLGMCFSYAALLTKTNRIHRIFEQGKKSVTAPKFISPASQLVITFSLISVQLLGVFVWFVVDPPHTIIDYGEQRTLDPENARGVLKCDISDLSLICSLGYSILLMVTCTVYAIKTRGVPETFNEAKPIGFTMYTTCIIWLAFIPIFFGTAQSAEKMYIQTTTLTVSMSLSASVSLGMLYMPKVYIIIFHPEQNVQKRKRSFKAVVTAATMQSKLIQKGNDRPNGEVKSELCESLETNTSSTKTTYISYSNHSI

Point of comparison: Cc1nc(/N=C(\N)NC(=O)N2c3ccccc3Sc3ccccc32)nc2ccccc12, z-score -0.0514. Against it:
- CC(=O)Nc1ccc2nc(C)n(Cc3ccc(Cl)cc3)c(=O)c2c1 — lower, -0.376
- CCOC(=O)N1CCC(NC(=O)C2CCN(c3ccc(N4CCOCC4)nn3)CC2)CC1 — lower, -0.202
- CCCOc1ccc(N2C(=O)CC(N3CCN(c4ccccc4OC)CC3)C2=O)cc1 (stereo not given) — lower, -0.446
- COC(=O)C1=CNC=C(C(=O)OC)C1c1ccccc1Cl — lower, -1.54
- CCOc1ccccc1N(CC(=O)Nc1ccccc1C(=O)O)S(C)(=O)=O — higher, 0.403
- c1ccc2nc3c(cc2c1)CCCCCC3 — higher, -0.0331
- CCOC(=O)c1nnn(-c2nonc2N)c1-c1cccc2ccccc12 — lower, -1.66
- O=C(NCc1ccc2c(c1)OCO2)C1CC(c2ccccc2O)=NO1 (stereo not given) — higher, 0.36
- COc1ccc(C(C[N+](=O)[O-])c2c(-c3ccccc3)cc3ccccn23)cc1 (stereo not given) — higher, 0.715
- Cc1snc(SCC(=O)N/N=C(\N)COc2ccc(F)cc2)c1C#N — higher, 0.165
- Cn1c(CNc2ccc(Cl)cc2)nnc1SCCN1CCCCC1 — higher, 0.273
- O=C(COc1ccc([N+](=O)[O-])cc1)NCCC1=CCCCC1 — lower, -0.0621
- CCCNC(=S)Nc1ccc(Cl)cc1Cl — higher, -0.0325
- COC(=O)c1c(NS(C)(=O)=O)sc2c1CCCC2 — higher, 0.0189
- COC(=O)c1c(NC(C)=O)sc2c1CCCC2 — lower, -0.117
- COC(=O)c1c(NS(=O)(=O)c2ccc3ccccc3c2)sc2c1CCCC2 — higher, 0.384
- COC(=O)c1c(NC(=O)CN(c2ccccc2)S(C)(=O)=O)sc2c1CCCC2 — higher, 0.77
- C=CCn1c(Cc2csc(N)n2)nnc1SCC(=O)Nc1ccc(C(=O)OCC)cc1 — lower, -2.2
- CCOC(=O)C1CCN(C(=O)c2ccccc2Oc2ccccc2)CC1 — lower, -0.386
- COc1ccc(-c2nsc(SCC(=O)Nc3ccc4c(c3)OCO4)n2)cc1 — lower, -0.142
- CCOC(=O)NCc1ccc(S(=O)(=O)Nc2ccc(C)cc2)cc1 — higher, 0.21
- Cc1ccc(-c2cc(N)n(Cc3ccc(Cl)cc3)n2)cc1 — lower, -0.532
- CC(C)CC(=O)NCCCCc1ccccc1 — lower, -0.29
- O=C(NC(=S)N(Cc1ccccc1)Cc1ccccc1)C1CCCCC1 — higher, 0.526
- CC(C)CC(=O)NC(=S)NCCc1ccccc1 — higher, 0.38
- O=C(NC(=S)N(Cc1ccccc1)Cc1ccccc1)c1ccccc1F — lower, -1.15
- CN(C)CCN1C(=O)C(O)=C(C(=O)c2cc3ccccc3o2)C1c1ccc(N(C)C)cc1 (stereo not given) — lower, -0.145
- CC(C)(C)c1ccc(S(=O)(=O)NC(Cc2ccccc2)C(=O)O)cc1 (stereo not given) — higher, 0.161
- Cc1nn(Cc2ccc(Cl)cc2Cl)c(Cl)c1/C=N/NC(=O)CNc1cccc(C(F)(F)F)c1 — lower, -0.087
- CCOCCn1c(=NC(=O)c2cc(Cl)sc2Cl)sc2cc(S(N)(=O)=O)ccc21 — higher, -0.0217
- CCCCNC(=O)CCn1c(=O)c2ccccc2n(Cc2ccc(F)cc2)c1=O — lower, -0.407
- COc1cc(OC)cc(C(=O)N[C@H](C(=O)N2CCc3ccccc32)C(C)C)c1 — lower, -0.177
- c1cc2c3c(cccc3c1)C(N1CCN(C3=Nc4cccc5cccc3c45)CC1)=N2 — higher, -0.0313
- c1cc2c3c(cccc3c1)C(N1CCCCCC1)=N2 — higher, 0.822
- COc1cc(S(=O)(=O)N(Cc2ccccc2)Cc2ccccn2)ccc1-n1cnnn1 — lower, -0.0596
- N#CCCN1CCN(S(=O)(=O)c2ccc3c(c2)OCCCO3)CC1 — lower, -0.473
- Cc1c(C(=O)O)[nH]c2c1C(=O)CC(c1ccccc1)C2 (stereo not given) — lower, -0.21
- Cc1c(C(=O)N2CCOCC2)[nH]c2c1C(=O)CC(c1ccc(Cl)cc1)C2 (stereo not given) — lower, -0.803
- CC(C)=CCC/C(C)=C/C=N/NC(=O)c1ccc([N+](=O)[O-])cc1 — higher, 1.52
- CCOC(=O)C1CCC2(CC1)C(C#N)=C(N)Oc1n[nH]c(C)c12 (stereo not given) — higher, 0.0849
- CCOc1ccc(S(=O)(=O)N(CC(=O)Nc2cc(C)on2)Cc2ccccc2Cl)cc1 — lower, -1.72
- CC(=O)c1ccc(OC(=O)C2CC(=O)N(c3cccc(C)c3)C2)cc1 (stereo not given) — lower, -1.58
- O=C(Nc1ccccc1Br)C(=O)N1CCCC1 — higher, -0.0281
- O=C(NNc1ccccc1Br)C(=O)n1ccc2ccccc21 — higher, 2.23
- Cc1ccccc1NC(=O)Nc1ccccc1Br — lower, -0.375
- Cc1ccc(S(=O)(=O)N2CCN(c3cc4c(cc3[N+](=O)[O-])n(C)c(=O)n4C)CC2)cc1 — lower, -0.078
- COC(=O)c1cc2ccccc2c(-c2c(O)ccc3ccccc23)c1O — higher, 0.0387
- Cc1ccc(C2NC(=O)NC(O)(C(F)(F)F)C2C(=O)c2cccs2)o1 (stereo not given) — lower, -0.404
- Cc1ccc(C(=O)C2C(c3cccs3)NC(=O)NC2(O)C(F)(F)F)cc1 (stereo not given) — higher, 2.58
- O=C1NC(c2ccccc2)C(C(=O)c2cccs2)C(O)(C(F)(F)F)N1 (stereo not given) — lower, -0.23
- Cc1nnc(NC(=O)c2cccc(S(=O)(=O)N3CCc4ccccc43)c2)s1 — higher, 0.437
- CSc1ccc(C(=S)N2CCN(CCO)CC2)cc1 — higher, 0.0369
- CC(CN1CCN(C)CC1)OC(=O)c1ccc(Cl)cc1 (stereo not given) — higher, 1.05
- CC(CN1CCN(C)CC1)OC(=O)c1ccc(Cl)cc1Cl (stereo not given) — higher, 0.335
- CC(CN1CCCCC1)OC(=O)c1ccc(Cl)cc1Cl (stereo not given) — higher, 2.27
- CCCCOc1ccc(S(=O)(=O)NCc2csc(C)n2)cc1 — lower, -1.17
- N/C(=N\c1nc2ccccc2o1)NC(=O)c1ccccc1 — lower, -0.339
- Cc1nc(/N=C(\N)NC(=O)c2ccccc2)nc2ccccc12 — higher, 2.8
- CCOc1nc(S(=O)(=O)c2ccc(C)cc2)c(Cl)s1 — lower, -0.802
- CC1CCCN(c2nc3ccccc3nc2C(C#N)S(=O)(=O)c2cccs2)C1 (stereo not given) — lower, -1.84
- O=C(CCNC(=O)c1ccccc1Cl)NCC12CC3CC(CC(C3)C1)C2 — lower, -0.16
- Cc1nn(-c2ccc(C(F)(F)F)cn2)c(C)c1Oc1ccccc1O — higher, 2.25
- Cc1nn(-c2ccc(C(=O)O)cc2)c(C)c1Oc1ccccc1O — lower, -0.318
- Cc1cc(C)nc(-n2nc(C)c(Oc3ccccc3O)c2C)n1 — lower, -0.176
- COc1ccc(CCNC(=O)C2CC(=O)N(c3ccccc3)C2)cc1OC (stereo not given) — higher, 0.172
- O=C(CSc1nnc(Cc2cc(=O)[nH]c(=O)[nH]2)n1-c1ccccc1)NCC1CCCO1 (stereo not given) — higher, 0.18
- Cn1nnc(NC(=O)c2cccc(OCc3ccccc3)c2)n1 — lower, -0.179
- Cc1ccc(C(=O)NCC2CCCO2)cc1[N+](=O)[O-] (stereo not given) — higher, 0.0557
- CCCCCn1c(SCC(=O)OC)nc2c1c(=O)[nH]c(=O)n2C — higher, 2.01
- COC(=O)CSc1nc2c(c(=O)[nH]c(=O)n2C)n1CCC(C)C — lower, -0.127
- CCCCn1c(SCC(=O)OCC)nc2c1c(=O)[nH]c(=O)n2C — lower, -0.555
- Cc1ccc2cc(S(=O)(=O)NCCCC(=O)O)ccc2c1 — lower, -0.0725
- CCCCNC(=O)c1ccc(N2CCC3(CC2)OCCO3)c([N+](=O)[O-])c1 — lower, -0.757

In the case of COC(=O)c1c(NS(=O)(=O)Cc2ccccc2)sc2c1CCCC2, the z-score is reported as 17 (active).
In the case of COC(=O)c1c(NS(=O)(=O)c2cccs2)sc2c1CCCC2, the z-score is reported as 6.32 (active).
In the case of CC(C)CC(=O)NC(=S)N(Cc1ccccc1)Cc1ccccc1, the z-score is reported as 8.66 (active).
CC(C)C(=O)NC(=S)N(Cc1ccccc1)Cc1ccccc1 was tested, and the z-score was 9.57 (active).
For CCCCN(C)C1=Nc2cccc3cccc1c23, the z-score was 3.17 (active).
For Cc1c(C(=O)O)[nH]c2c1C(=O)CC(c1ccc(Cl)cc1)C2 (stereo not given), the z-score was 5.28 (active).
